Bioassay records (PubChem)
Anthrax LT inh: qHTS Assay for Anthrax Lethal Toxin Internalization | Cells, anthrax lethal toxin internalization, FRET ratio (460/530) | Potency, µM (top dose mostly 40 µM), most hits filed as inhibitors | 70,000 compounds, 0.67% hits | AID 912, 2007; further: nearly all actives have a fitted effect of over 50% in size
AmpC inh det: Promiscuous and Specific Inhibitors of AmpC Beta-Lactamase (assay with detergent). purified AmpC, nitrocefin hydrolysis with detergent. AID 584, 2007. Potency, µM (highest dose often 28.7 µM). 71,000 compounds, 0.09% hits; active means well fitted curve in the direction sought with a large enough effect; inconclusive means small, poorly fitted or top-dose-only effect
Target sequence (P00811 whole entry, looked up): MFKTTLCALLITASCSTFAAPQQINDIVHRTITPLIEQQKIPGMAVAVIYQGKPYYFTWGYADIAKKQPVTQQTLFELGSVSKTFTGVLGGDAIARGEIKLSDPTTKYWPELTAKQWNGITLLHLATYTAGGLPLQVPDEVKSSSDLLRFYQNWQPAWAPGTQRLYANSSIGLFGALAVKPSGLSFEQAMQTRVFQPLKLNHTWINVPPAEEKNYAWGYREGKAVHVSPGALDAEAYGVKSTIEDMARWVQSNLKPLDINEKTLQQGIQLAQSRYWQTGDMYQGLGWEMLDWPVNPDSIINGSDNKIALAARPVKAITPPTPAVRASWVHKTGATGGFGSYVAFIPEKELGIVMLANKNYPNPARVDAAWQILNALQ
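E. coli AmpC (5.3 nM) in 20 mM phosphate pH 7.0 with 0.01% Triton X-100, preincubated 15 min RT with compound; nitrocefin (2 uL of 800 uM stock) hydrolysis followed by 480 nm absorbance every 20 s over 4 min.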
AmpC inh no det: Promiscuous and Specific Inhibitors of AmpC Beta-Lactamase (assay without detergent); P00811; AmpC nitrocefin hydrolysis, absorbance 480 nm, no detergent; Potency, µM (titrated, usually from 28.7 µM); 71,000 compounds, 1.8% hits
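Enzyme, pH 7.0 phosphate. Compound titrations were pre-incubated with AmpC for 15 min at room temperature before nitrocefin (stock 800 uM) addition; product formation was recorded at 480 nm every 20 s for 4 min.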
Prx2 Sm inh: Schistosoma Mansoni Peroxiredoxins (Prx2); Schistosoma mansoni peroxiredoxin 2 (Prx2); Potency, µM; S. mansoni Prx2 activity coupled to TGR/GSH (TGR is thioredoxin glutathione reductase), NADPH fluorescence loss, qHTS; AID 448, 2006; 65,000 compounds, 0.07% hits
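Enzyme mix: 100 uM NADPH, 25 nM TGR, 700 uM GSH, 50 nM Prx2 in 100 mM phosphate pH 7.4, 10 mM EDTA, 0.01% Tween-20. 15 min RT with compound; NADPH/GSH added, H2O2 starts reaction; NADPH fluorescence read 8 min.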
Each line names hits and unclear results; the compound was inactive in the other large screens; [ ] = dose if it differs, or a comment. An excerpt weighted towards active compounds, which were near 2.6% of everything screened. Unless noted, the call rests on the fitted dose curve.

O=C(NC1CCN(Cc2ccccc2)CC1)C1COc2ccccc2O1 (stereo not given)	none
C=CCc1cccc(C2C(C)CCC3C(=O)N4C(CCC(C)C4c4cccc(CC=C)c4)C(=O)N32)c1 (stereo not given)	none (no result: AmpC inh det, AmpC inh no det, Prx2 Sm inh)
Cc1cc(C(C)(C)C)c(O)c(C(C)(C)C)c1	none (no result: Anthrax LT inh, Prx2 Sm inh)
CCOC(=O)N1CCN(c2c(NCC3CCN(Cc4cccc(C)c4)CC3)c(=O)c2=O)CC1	AmpC inh no det 4µM[single pt active]
COc1ccc2[nH]cc(CCNC(=O)C3CCCNC3=O)c2c1 (stereo not given)	AmpC inh no det 2.5µM[single pt active]
Cc1ccc(-c2nnn(CC(=O)N(c3cccc(F)c3)C(C(=O)NC3CCCC3)c3ccco3)n2)o1 (stereo not given)	AmpC inh no det 13µM
OC[C@@H]1O[C@@H](n2cnc3c(NC4CCCC4)ncnc32)[C@@H](O)[C@H]1O	none
COc1ccc(NS(=O)(=O)c2ccc3oc(Nc4ccc5c(c4)OCCO5)nc3c2)cc1	Anthrax LT inh 13µM, AmpC inh no det 3.2µM
CC(=O)c1ccc(OCC(O)CN2CCC(C)CC2)cc1 (stereo not given)	AmpC inh no det 4µM[single pt active]
C#CCCCO/N=C1/C[C@@H](O)[C@@H](O)[C@@H]2[C@@H]3C(=O)N(C(C)(C)C)C(=O)[C@H]3CC[C@@H]12	none (no result: AmpC inh det, AmpC inh no det, Prx2 Sm inh)
NC(=O)COc1ccc(=O)n(-c2ccccc2)n1	AmpC inh no det 4µM[single pt active]
CCOc1ccc(OCC)c(S(=O)(=O)NCc2ccc3c(c2)OCO3)c1	AmpC inh no det 4µM[single pt active]
CO/N=C1/[C@H]2O[C@@H]2[C@@H](O)[C@H]2[C@H]1CCn1c(=O)n(-c3ccccc3)c(=O)n12	none (no result: AmpC inh det, AmpC inh no det, Prx2 Sm inh)
Cc1nc2ccccc2c2oc(C(=O)NCC3COc4ccccc4O3)cc12 (stereo not given)	Anthrax LT inh 5µM
C/C=C/C=O	none (no result: Prx2 Sm inh)
COC(=O)c1ccc(CSc2nc3scc(-c4cccs4)c3c(=O)[nH]2)o1	AmpC inh no det 13µM
Cc1ccc(S(=O)(=O)OCC(=O)O)cc1	none
CCOc1ccc(Cn2nnc(C(=O)Nc3cc(C)cc(C)c3)c2N)cc1	Anthrax LT inh inconclusive, AmpC inh no det 4µM[single pt active]
Cc1cccc(N2CCN(C(=O)c3cc4c(C)nc5ccccc5c4o3)CC2)c1C	Anthrax LT inh 10µM
Cc1ccc(S(=O)(=O)N(CC(O)CN2CCCCC2)c2ccccc2)cc1 (stereo not given)	AmpC inh no det 4µM[single pt active]
O[C@@H](COc1cccc2ccccc12)CN1CCOCC1	Anthrax LT inh inconclusive
CC(C)CC(C(=O)Nc1ccc2c(c1)OCCO2)N1C(=O)c2ccccc2C1=O (stereo not given)	none
Oc1ccc(Cl)cc1Cc1cc(Cl)ccc1O	Anthrax LT inh 16µM, AmpC inh no det inconclusive (no result: Prx2 Sm inh)
CCCNC(=O)CS(=O)Cc1nc(-c2cccc(OC)c2)oc1C (stereo not given)	AmpC inh no det 4µM[single pt active]
Clc1ccc(-c2noc(CN3CCCCC3)n2)cc1	none
CCOC(=O)C1CCN(c2c(NCCCN3CCN(Cc4ccccc4)CC3)c(=O)c2=O)CC1	none
CC(C)(C)c1cc(Br)c(O)c(CN(Cc2cc(C(C)(C)C)cc(Br)c2O)C2CCCCC2)c1	none
Cc1cc(C)n(CCc2nc(-c3cc4ccccc4o3)cs2)n1	Anthrax LT inh 25µM
COc1ccc(C2CC(c3ccccc3C)n3nc(N)nc3N2)cc1 (stereo not given)	AmpC inh no det 4µM[single pt active]
COc1ccc(CNC(=O)C(c2cccs2)N(C(=O)c2csnn2)C2CC2)cc1 (stereo not given)	Anthrax LT inh 7.9µM
CCOC(=O)c1c(O)[nH]c(=O)c(CC)c1C	none
CCOC(=O)N1CCN(c2c(NCCCN(C)c3ccccc3)c(=O)c2=O)CC1	AmpC inh no det 4µM[single pt active]
CC(NC(=O)CCNS(=O)(=O)c1ccc2c(c1)c(=O)n(C)c(=O)n2C)c1ccccc1 (stereo not given)	none
CCCCN(C)Cc1c(C)[nH]c2ccc(OCC)cc2c1=O	AmpC inh no det 4µM[single pt active]
COC(=O)[C@@H]1C[C@@H]1[C@@H](NP(=O)(c1ccccc1)c1ccccc1)c1ccccc1	none (no result: Prx2 Sm inh)
COc1ccccc1C(=O)N(Cc1nc(-c2ccc(Cl)cc2)no1)C(C)C	Anthrax LT inh 13µM
COCCNS(=O)(=O)c1ccc(C2CNC(=O)C2)cc1 (stereo not given)	AmpC inh no det 4µM[single pt active]
O=c1ccnc(SCc2ccc(Cl)cc2)[nH]1	none
COc1cccc(Nc2ncc3nc(-c4ccccc4)c(=O)n(C)c3n2)c1	Anthrax LT inh inconclusive
CCOC(=O)N1CCC(Nc2c(NCCN3CCN(Cc4ccccc4)CC3)c(=O)c2=O)CC1	none
FC(F)(F)c1ccccc1-c1ccc2ncnc(N3CCOCC3)c2c1	Anthrax LT inh inconclusive
CCCCN(C(=O)c1ccc(Cl)cc1)C1CC2CCC(C1)N2C (stereo not given)	Anthrax LT inh inconclusive, AmpC inh no det 4µM[single pt active]
O=S(=O)(c1ccc2c(c1)OCCO2)N1CCC(c2nc3ccc(Cl)cc3[nH]2)CC1	Anthrax LT inh 13µM
CC(C)[C@@H](CC(=O)N[C@@H]1CCCC[C@H]1C(=O)N[C@H](CC(=O)N[C@@H](CCC(=O)O)CC(=O)O)Cc1c[nH]c2ccccc12)NC(=O)C[C@H](CO)NC(=O)[C@@H]1CNCC[C@H]1N	none
COc1ccc(N2CSC3=C(C#N)C(c4ccc(OC)c(OC)c4)CC(=O)N3C2)c(OC)c1 (stereo not given)	none (no result: Prx2 Sm inh)
NCCC[C@@](N)(C(=O)O)C(F)F	none
CCCCNC(=O)C(c1ccc(OCC(=O)OC)c(C(=O)OC)c1)N(CCC1=CCCCC1)C(=O)CCCCCN1C(=O)NC(c2ccc(-c3ccccc3)cc2)C(C(=O)OCc2ccccc2)=C1C (stereo not given)	none (no result: Prx2 Sm inh)
COc1ccc(C2CC(=O)N3CN(c4ccc(C)c(Cl)c4)CSC3=C2C#N)cc1OC (stereo not given)	Anthrax LT inh 6.3µM
Cc1cccc2cc(C#N)c(SCC(=O)N3CC(=O)Nc4ccccc43)nc12	AmpC inh no det 16µM[single pt active]
N#CC1=C(N)Oc2cc(O)ccc2C1c1cccs1 (stereo not given)	none (no result: Prx2 Sm inh)
CCn1c(SCC(=O)Nc2oc(-c3ccccc3)c(-c3ccccc3)c2C#N)nnc1-c1ccco1	Anthrax LT inh inconclusive, AmpC inh no det inconclusive
c1ccc(CCCN2CCN(CCOC(c3ccccc3)c3ccccc3)CC2)cc1	Anthrax LT inh 25µM
CCc1ccc(N2CSC3=C(C#N)C(c4cccs4)CC(=O)N3C2)cc1 (stereo not given)	none
CN1CCN(C2=C(Cl)C(=O)N(c3ccc(Cl)c(Cl)c3)C2=O)CC1	Anthrax LT inh 7.9µM (no result: Prx2 Sm inh)
Cc1csc(NC(=O)C(CC(C)C)NS(=O)(=O)c2ccc3c(c2)oc(=O)n3C)n1 (stereo not given)	AmpC inh no det 4µM[single pt active]
CCCN1CCN(CCCNC(=O)c2cc3c(=O)n(C)c4ccccc4c3n2C)CC1	Anthrax LT inh 13µM, AmpC inh no det 4µM[single pt active]
CC(=O)OCC1=C(C(=O)O)N2C(=O)[C@@H](NC(=O)Cc3cccs3)[C@@H]2SC1	none
COc1ccc(N2CSC3=C(C#N)C(c4cc(OC)ccc4OC)CC(=O)N3C2)c(OC)c1 (stereo not given)	Anthrax LT inh inconclusive
Cn1c(=O)oc2cc(S(=O)(=O)N3CCC(C(=O)NCc4cccs4)CC3)ccc21	AmpC inh no det 3.2µM[single pt active]
